Compound activity from PubChem.
GPR151 ag – activators of human GPR151. PathHunter beta-arrestin GPR151 cells, luminescence. Q8TDV0. AID 1508602. activation, % at 11.2 µM. actives 1% (n = 650,000); in the data active = activation above about 4.9%;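 also: 0% = median of compound wells and 100% = cells with positive control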
FBW7 activator – activators of human E3 ligase FBW7 | actives 0.13% (n = 650,000) | normalized activity (activation), % at 26.1 µM | AID 1259310 | Q969H0 | AlphaScreen FBW7–phospho-cyclin E peptide binding, activator screen; in the data active = normalized activity above about 1.9%;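 also: purified mutant Fbw7 with reduced substrate affinity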
Target sequence (Q969H0 whole entry, looked up): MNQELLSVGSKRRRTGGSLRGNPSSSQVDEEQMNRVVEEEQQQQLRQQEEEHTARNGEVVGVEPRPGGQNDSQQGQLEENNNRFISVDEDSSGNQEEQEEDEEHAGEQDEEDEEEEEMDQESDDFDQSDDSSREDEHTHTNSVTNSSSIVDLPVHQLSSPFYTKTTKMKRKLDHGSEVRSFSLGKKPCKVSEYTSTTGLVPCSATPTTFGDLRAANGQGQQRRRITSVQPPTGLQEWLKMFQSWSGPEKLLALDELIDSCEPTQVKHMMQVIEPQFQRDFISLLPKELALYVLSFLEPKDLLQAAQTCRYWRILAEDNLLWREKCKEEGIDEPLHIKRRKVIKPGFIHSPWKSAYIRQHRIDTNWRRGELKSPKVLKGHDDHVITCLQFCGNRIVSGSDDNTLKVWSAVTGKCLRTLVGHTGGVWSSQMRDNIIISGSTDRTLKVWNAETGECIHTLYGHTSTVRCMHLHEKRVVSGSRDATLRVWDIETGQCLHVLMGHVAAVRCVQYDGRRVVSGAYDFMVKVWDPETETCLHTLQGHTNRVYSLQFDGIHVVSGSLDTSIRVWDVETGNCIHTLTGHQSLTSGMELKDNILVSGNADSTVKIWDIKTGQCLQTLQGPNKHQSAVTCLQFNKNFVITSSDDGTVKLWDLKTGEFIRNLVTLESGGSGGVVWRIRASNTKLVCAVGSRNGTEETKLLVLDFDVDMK
TEAD-YAP inh – TEAD-YAP interaction inhibition. HEK-TIYL cells, TEAD-Gal4/YAP UAS-luciferase luminescence. inhibition, % at 9.12 µM. actives 1.4% (n = 640,000); in the data active = inhibition above about 32%;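 also: 0% = median of test compound wells and 100% = reference inhibitor wells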
MITF primary – blocks human microphthalmia-associated transcription factor; O75030; AlphaScreen MITF homodimerization, bead proximity signal; inhibition, % at 2.6 µM; actives 0.91% (n = 650,000); AID 1259374; in the data active = inhibition above about 50%;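 also: 0% = vehicle wells with protein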
Starred values were filed as active, the others as inactive; ! = not active in a repeat. Compounds with a hit are over-represented: about 3.5% of the library has one in this group of screens.

How did OC1CCC(Nc2nc(NCc3ccccc3)c3ncn(-c4ccsc4)c3n2)CC1 (stereo unspecified) do in these assays?
GPR151 ag: 0; FBW7 activator: 0; TEAD-YAP inh: -19; MITF primary: 7

What do the screens show for `OC1(C(F)(F)F)NN=C2C=Cc3ccccc3N21` (stereo unspecified)?
GPR151 ag: 1; FBW7 activator: 0; TEAD-YAP inh: 1; MITF primary: -5

How did CC(=O)Nc1nc2ccccc2n1Cc1ccccc1Cl do in these assays?
GPR151 ag: 1; FBW7 activator: 0; TEAD-YAP inh: 33*; MITF primary: 9

Results for C(=N\Nc1nnc2c(n1)[nH]c1ccccc12)/c1ccccn1 ?
GPR151 ag: 0; FBW7 activator: -2; TEAD-YAP inh: 56*; MITF primary: 27

What do the screens show for `COc1ccc(CN2CCN(Cc3ccccc3[N+](=O)[O-])CC2)c(OC)c1OC`?
GPR151 ag: -1; FBW7 activator: 0; TEAD-YAP inh: 4; MITF primary: 23

What do the screens show for `CCOC(=O)c1c(-n2cccc2)c2ccccc2n1CC(C)=O`?
GPR151 ag: 0; FBW7 activator: 0; TEAD-YAP inh: 7; MITF primary: 9

What do the screens show for `CC(C)n1nccc1-c1nnc(NC(=O)C(C)(C)Oc2ccc(Cl)cc2)o1`?
GPR151 ag: 0; FBW7 activator: -1; TEAD-YAP inh: 37*; MITF primary: 31

How did NNC(=O)CNc1c(-c2ccsc2)nc2ccccn12 do in these assays?
GPR151 ag: 0; FBW7 activator: 0; TEAD-YAP inh: 52*; MITF primary: 0

Results for COc1cccc(CN2CCN(C3CCN(Cc4ccccc4)CC3)CC2)c1 ?
GPR151 ag: 0; FBW7 activator: 0; TEAD-YAP inh: 15; MITF primary: 22

Results for O=C(c1ccc(F)cc1)N1CCN(Cc2ccccc2Br)CC1 ?
GPR151 ag: 1; FBW7 activator: 0; TEAD-YAP inh: 7; MITF primary: 50

How did COC(=O)CSc1nc2ccccc2n1CC(=O)NC1CCCC1 do in these assays?
GPR151 ag: -1; FBW7 activator: 0; TEAD-YAP inh: 0; MITF primary: 13

What do the screens show for `CCCN1C=C(C(=O)OC)C(c2cccc(Oc3ccccc3)c2)C(C(=O)OC)=C1`?
GPR151 ag: -1; FBW7 activator: 2.1*; TEAD-YAP inh: -4; MITF primary: -20

How did CCN1C(=O)/C(=C/c2cc(OC)c(OCC(=O)O)cc2Br)SC1=S do in these assays?
GPR151 ag: 1; FBW7 activator: 0; TEAD-YAP inh: 8; MITF primary: 4

What do the screens show for `CC(C)n1nccc1-c1nnc(NC(=O)c2ccc(Cl)cc2Cl)o1`?
GPR151 ag: -1; FBW7 activator: 0; TEAD-YAP inh: 12; MITF primary: 3

Results for CCn1nc(-c2ccc(OC)cc2)nc2c(=O)n(C)c(=O)nc1-2 ?
GPR151 ag: -9; FBW7 activator: 0; TEAD-YAP inh: 96*; MITF primary: 7

Results for O=C(Nc1ccc(Cl)c(Cl)c1)c1ccc(F)c(S(=O)(=O)NC2CCCC2)c1 ?
GPR151 ag: -1; FBW7 activator: 0; TEAD-YAP inh: 10; MITF primary: 14

What do the screens show for `O=C1CCCc2c1sc1nc3n(c(=O)c21)CCCCC3`?
GPR151 ag: -1; FBW7 activator: 0; TEAD-YAP inh: -44; MITF primary: -2

What do the screens show for `COc1ccccc1-c1cc(C(=O)N/N=C/c2cccc(OC)c2O)[nH]n1`?
GPR151 ag: 0; FBW7 activator: 0; TEAD-YAP inh: 40*; MITF primary: 33

Results for COc1ccc(O)c(C2NC(=O)NC(C)=C2C(=O)OC(C)C)c1 (stereo unspecified) ?
GPR151 ag: 0; FBW7 activator: 0; TEAD-YAP inh: -14; MITF primary: 3

How did COc1cccc(/C=N/NC(=O)c2ccccc2O)c1O do in these assays?
GPR151 ag: -2; FBW7 activator: -1; TEAD-YAP inh: 77*; MITF primary: 42

Results for Nc1nc2ccc(OC(F)(F)F)cc2s1 ?
GPR151 ag: -2; FBW7 activator: 0; TEAD-YAP inh: -18; MITF primary: -8

What do the screens show for `O=C(NCCc1ccc(O)cc1)c1cc(N2CCN(Cc3ccc4c(c3)OCO4)CC2)nc2ccccc12`?
GPR151 ag: 0; FBW7 activator: 0; TEAD-YAP inh: 48*; MITF primary: 12

How did O=[N+]([O-])c1cc2c(cc1C=Nc1ccc(O)cc1)OCO2 do in these assays?
GPR151 ag: -2; FBW7 activator: 0; TEAD-YAP inh: 7; MITF primary: 53*

Results for COc1ccc2cc3[n+](cc2c1OC)CCc1cc2c(cc1-3)OCO2 ?
GPR151 ag: 0; FBW7 activator: 0; TEAD-YAP inh: 56*!; MITF primary: 2

Results for CCCn1cc(-c2ccnc(Nc3ccc(-n4cnc(C)n4)cc3)c2)c(-c2ccc(F)cc2)n1 ?
GPR151 ag: 1; FBW7 activator: 0; TEAD-YAP inh: -7; MITF primary: 29

What do the screens show for `CCOc1ccc(NS(=O)(=O)c2ccc(OC)c(OC)c2)cc1`?
GPR151 ag: -1; FBW7 activator: 0; TEAD-YAP inh: 0; MITF primary: 3

What do the screens show for `CCC(C)NS(=O)(=O)c1ccc(Br)cc1` (stereo unspecified)?
GPR151 ag: 1; FBW7 activator: 0; TEAD-YAP inh: -5; MITF primary: 8

How did COc1ccc(-c2nc(C(=O)Nc3cc(OC)c(OC)c(OC)c3)cs2)cc1 do in these assays?
GPR151 ag: 0; FBW7 activator: 1; TEAD-YAP inh: 14; MITF primary: 2

What do the screens show for `Cc1ccc(-c2cc3ncc(C#N)c(-c4cccc(C)c4)n3n2)cc1`?
GPR151 ag: -2; FBW7 activator: 0; TEAD-YAP inh: -1; MITF primary: 21

What do the screens show for `COc1ccc(C2CC(=O)C=C(Nc3ccc(Br)cc3)C2)cc1OC` (stereo unspecified)?
GPR151 ag: 0; FBW7 activator: 0; TEAD-YAP inh: -6; MITF primary: 11

How did c1ccc(-c2cc(NCc3ccco3)nc(-c3ccccn3)n2)nc1 do in these assays?
GPR151 ag: 1; FBW7 activator: -1; TEAD-YAP inh: 59*; MITF primary: 111*

What do the screens show for `CC1CCCCC1Nc1ccc([N+](=O)[O-])cc1C#N` (stereo unspecified)?
GPR151 ag: 0; FBW7 activator: 0; TEAD-YAP inh: -3; MITF primary: 0

What do the screens show for `O=C(COc1ccc(Cl)cc1Cl)Nc1cccc(-c2cn3c(n2)SCC3)c1`?
GPR151 ag: 0; FBW7 activator: 0; TEAD-YAP inh: 69*; MITF primary: 8

Results for Cc1cccc(Cl)c1OCCOCCNC(C)(C)C ?
GPR151 ag: 0; FBW7 activator: 0; TEAD-YAP inh: 7; MITF primary: 44

What do the screens show for `COC(=O)c1ccc(N/C=C/C(=O)c2cccs2)cc1`?
GPR151 ag: -5; FBW7 activator: 0; TEAD-YAP inh: 53*; MITF primary: -8

How did CC(=O)N(Cc1ccccc1)C1=C(N2CCCCC2)C(=O)c2ccccc2C1=O do in these assays?
GPR151 ag: -1; FBW7 activator: 0; TEAD-YAP inh: -8; MITF primary: 14

What do the screens show for `COc1cc(Nc2nccn3c(-c4ccc5ccccc5c4)cnc23)cc(OC)c1OC`?
GPR151 ag: 2; FBW7 activator: 0; TEAD-YAP inh: 54*; MITF primary: -9

Results for Cc1ccc(C(=O)Nc2ccc(C)c(C)c2)cc1 ?
GPR151 ag: -3; FBW7 activator: 0; TEAD-YAP inh: 67*; MITF primary: -14
